Source: PubChem BioAssay (NCI)
This is part of a sample that, as a whole, favours compounds with a hit. Of some 83,000 tested, about 20% had one in any assay.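 Results are percent growth after 48 hours of single-concentration exposure. 100 means growth as in untreated cells, lower positive values show inhibition; negative values down to -100 show cell death.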 Active and inactive are the calls of the source. Rule for the calls: active = growth percent below 10; inactive = the rest.

What was measured:
Experiment in all cases: NCI-60 one-dose screen, 48 h (100 = growth as untreated, 0 = no growth, -100 = all killed)
NCI-H23 lung = conditions: 10 µM unless noted
NCI-H460 lung = conditions: 10 µM unless noted
RXF 393 renal = conditions: 10 µM unless noted
SF-295 CNS = conditions: 10 µM unless noted
M14 melanoma = conditions: 10 µM unless noted
HT29 colon = conditions: 10 µM unless noted
U251 CNS = conditions: 10 µM unless noted
SK-MEL-5 melanoma = conditions: 10 µM unless noted
UO-31 renal = conditions: 10 µM unless noted
CAKI-1 renal = conditions: 10 µM unless noted
A498 renal = conditions: 10 µM unless noted
HS 578T breast = conditions: 10 µM unless noted
T-47D breast = conditions: 10 µM unless noted
BT-549 breast = conditions: 10 µM
HCC-2998 colon = conditions: 10 µM unless noted
K-562 leukemia = conditions: 10 µM unless noted
HL-60(TB) leukemia = conditions: 10 µM unless noted
CCRF-CEM leukemia = conditions: 10 µM unless noted
RPMI-8226 leukemia = conditions: 10 µM unless noted
HCT-116 colon = conditions: 10 µM unless noted

Measured: growth

C[C@@H]1O[C@@H](O[C@H]2CC[C@@]3(C)[C@H](CCC4[C@@H]3C(O)C[C@]3(C)[C@@H](c5ccc(=O)oc5)CC[C@]43O)C2)[C@H](O)[C@H](O)[C@H]1O (some centres undefined)
active: NCI-H23 lung -78.5% | NCI-H460 lung -80.7% | RXF 393 renal -52.3% | SF-295 CNS -71.5% | M14 melanoma -70.7% | HT29 colon -90.4% | U251 CNS -97.9% | SK-MEL-5 melanoma -99.6% | UO-31 renal -97.3% | CAKI-1 renal -68.7% | A498 renal -27.9% | HS 578T breast -9.52% | T-47D breast -55.6% | BT-549 breast -89.9% | HCC-2998 colon -73.6%

O=C(CF)N(O)c1ccc(/C=C/c2ccccc2)cc1
inactive: NCI-H23 lung 60.7% | NCI-H460 lung 13% | K-562 leukemia 45.4% | RXF 393 renal 50.7% | M14 melanoma 43.2% | HT29 colon 57.6% | U251 CNS 35.6% | SK-MEL-5 melanoma 77.1% | UO-31 renal 36.2% | CAKI-1 renal 11.9% | HL-60(TB) leukemia 13.4% | CCRF-CEM leukemia 13.5% | HS 578T breast 99% | T-47D breast 26% | BT-549 breast 44.9% | HCC-2998 colon 25.4%
active: SF-295 CNS 9.04% | A498 renal -31.7%

O=[N+]([O-])c1ccc2cnn(CSP(=S)(c3ccccc3)c3ccccc3)c2c1
inactive: NCI-H23 lung 67.4% | K-562 leukemia 19% | RXF 393 renal 70.1% | SF-295 CNS 96.3% | M14 melanoma 58.1% | HT29 colon 39.6% | U251 CNS 74.1% | SK-MEL-5 melanoma 56% | UO-31 renal 58.9% | CAKI-1 renal 81.5% | HL-60(TB) leukemia 35.2% | CCRF-CEM leukemia 45.9% | RPMI-8226 leukemia 52.3% | T-47D breast 69.5% | BT-549 breast 69.7% | HCT-116 colon 42.4% | HCC-2998 colon 89%

N#CC1=C(N)Oc2cc3c(cc2C1c1cccs1)OCO3 (centres undefined)
inactive: NCI-H23 lung 15.2% | NCI-H460 lung 15.6% | M14 melanoma 15.1% | U251 CNS 25.4% | SK-MEL-5 melanoma 16.2% | UO-31 renal 49.2% | CAKI-1 renal 43.4% | CCRF-CEM leukemia 21.4% | RPMI-8226 leukemia 24.9% | HS 578T breast 24.6% | T-47D breast 42.8% | BT-549 breast 44.6% | HCT-116 colon 21.2% | HCC-2998 colon 39.5%
active: RXF 393 renal -5.68% | SF-295 CNS 4.03% | HT29 colon 8.98% | A498 renal 7.63% | HL-60(TB) leukemia -28.6%

O=[N+]([O-])c1ccc(/C=C/C=C/c2ccc(S(=O)(=O)F)cc2)c(Cl)c1
inactive: NCI-H23 lung 96.4% | NCI-H460 lung 107% | K-562 leukemia 96.1% | RXF 393 renal 92.2% | SF-295 CNS 93.1% | M14 melanoma 100% | HT29 colon 96% | U251 CNS 96.2% | SK-MEL-5 melanoma 97.9% | UO-31 renal 79.2% | CAKI-1 renal 98.3% | A498 renal 100% | HL-60(TB) leukemia 91.9% | CCRF-CEM leukemia 85.8% | RPMI-8226 leukemia 93.4% | HS 578T breast 111% | T-47D breast 86.2% | BT-549 breast 100% | HCT-116 colon 106% | HCC-2998 colon 106%

CCOC(=O)c1cnc(SCc2ccc(Cl)c(Cl)c2)nc1N1CC1
inactive: NCI-H23 lung 51.1% | NCI-H460 lung 41% | K-562 leukemia 21.4% | RXF 393 renal 66.6% | SF-295 CNS 39.1% | HT29 colon 31.2% | U251 CNS 49% | SK-MEL-5 melanoma 72.6% | UO-31 renal 34.7% | CAKI-1 renal 31.1% | A498 renal 44.3% | HL-60(TB) leukemia 56.8% | CCRF-CEM leukemia 38% | RPMI-8226 leukemia 59.7% | HS 578T breast 59.3% | T-47D breast 58.6% | BT-549 breast 52.6% | HCT-116 colon 23.5% | HCC-2998 colon 51.9%

N#CC(C#N)=Cc1ccc2ccccc2c1
inactive: NCI-H23 lung 100% | K-562 leukemia 102% | RXF 393 renal 96.5% | SF-295 CNS 111% | M14 melanoma 104% | HT29 colon 113% | U251 CNS 104% | SK-MEL-5 melanoma 101% | CAKI-1 renal 101% | HL-60(TB) leukemia 96.4% | CCRF-CEM leukemia 93.3% | RPMI-8226 leukemia 90.3% | T-47D breast 110% | BT-549 breast 100% | HCT-116 colon 107%

COc1ccc(C(c2ccc(OC)cc2)C(Cl)(Cl)Cl)cc1
inactive: NCI-H23 lung 81.9% | NCI-H460 lung 91.8% | K-562 leukemia 65.7% | RXF 393 renal 73.4% | SF-295 CNS 102% | M14 melanoma 84.5% | HT29 colon 78.3% | U251 CNS 90.4% | SK-MEL-5 melanoma 80.2% | UO-31 renal 53.4% | CAKI-1 renal 68.4% | A498 renal 57.3% | HL-60(TB) leukemia 72.5% | CCRF-CEM leukemia 55.6% | RPMI-8226 leukemia 71.5% | T-47D breast 68.4% | BT-549 breast 110% | HCT-116 colon 61.8% | HCC-2998 colon 94.4%

O=C(CC1(O)C(=O)Nc2ccc(F)cc21)c1ccc(C(=O)NCC2CCC3(CC2)OOC2(CCCCC2)OO3)cc1 (centres undefined)
inactive: NCI-H23 lung 34.9% | NCI-H460 lung 21.7% | K-562 leukemia 14.9% | RXF 393 renal 59.4% | SF-295 CNS 79.3% | U251 CNS 15.3% | A498 renal 65% | RPMI-8226 leukemia 12.7% | HS 578T breast 73.8% | T-47D breast 29.6% | BT-549 breast 78% | HCT-116 colon 69.7% | HCC-2998 colon 113%
active: UO-31 renal -81.7% | CAKI-1 renal -15.9% | HL-60(TB) leukemia -64.2% | CCRF-CEM leukemia -32.1%

CC(=O)Nc1ccc(Cc2ccc(NC(C)=O)cc2)cc1
inactive: NCI-H23 lung 107% | NCI-H460 lung 104% | K-562 leukemia 112% | RXF 393 renal 89.4% | SF-295 CNS 108% | HT29 colon 104% | U251 CNS 101% | SK-MEL-5 melanoma 104% | UO-31 renal 78% | CAKI-1 renal 88.9% | A498 renal 129% | HL-60(TB) leukemia 49.1% | CCRF-CEM leukemia 101% | RPMI-8226 leukemia 98.2% | HS 578T breast 121% | T-47D breast 103% | BT-549 breast 117% | HCC-2998 colon 116%

O=c1cc[nH]c(=O)o1
inactive: NCI-H23 lung 105% | NCI-H460 lung 106% | K-562 leukemia 105% | RXF 393 renal 114% | SF-295 CNS 101% | M14 melanoma 103% | HT29 colon 95.9% | U251 CNS 102% | SK-MEL-5 melanoma 105% | UO-31 renal 93.6% | CAKI-1 renal 102% | A498 renal 114% | HL-60(TB) leukemia 80.2% | RPMI-8226 leukemia 93.1% | HS 578T breast 120% | T-47D breast 96.3% | BT-549 breast 102% | HCT-116 colon 98.1% | HCC-2998 colon 116%

CCCC(C)(C)c1ccc2c(c1)OC(C)(C)[C@@H]1CC=C(C)C[C@@H]21
inactive: NCI-H23 lung 96.1% | NCI-H460 lung 106% | K-562 leukemia 92.3% | RXF 393 renal 108% | SF-295 CNS 101% | M14 melanoma 99.7% | HT29 colon 102% | U251 CNS 96.2% | SK-MEL-5 melanoma 102% | UO-31 renal 79.8% | A498 renal 83.9% | HL-60(TB) leukemia 92.7% | CCRF-CEM leukemia 84.2% | RPMI-8226 leukemia 92.9% | HS 578T breast 100% | T-47D breast 97.2% | BT-549 breast 97.7% | HCT-116 colon 87.6% | HCC-2998 colon 109%

C[C@@H]1CC[C@@H]2[C@@H]1[C@H](OC(=O)/C=C/C1CCCCC1)[C@]1(C3CCCCC3)C[C@@H](OC(=O)CO)[C@@]2(C)O1
active: UO-31 renal -44.2% | CAKI-1 renal -21.9% | A498 renal -83.3% | HL-60(TB) leukemia 8.36% | HS 578T breast -28.1% | BT-549 breast 0.314%
inactive: NCI-H23 lung 71.5% | NCI-H460 lung 64.2% | K-562 leukemia 44.1% | RXF 393 renal 13.3% | SF-295 CNS 72.7% | HT29 colon 31.4% | U251 CNS 60.2% | SK-MEL-5 melanoma 84.8% | CCRF-CEM leukemia 41.1% | RPMI-8226 leukemia 25.3% | HCT-116 colon 39.6% | HCC-2998 colon 49.5%

CC1(C)N=C(N)N=C(N)N1c1ccc(CCC(=O)Nc2cccc(S(=O)(=O)F)c2)cc1
inactive: NCI-H23 lung 63.8% | NCI-H460 lung 27.7% | K-562 leukemia 26.2% | RXF 393 renal 64.7% | SF-295 CNS 89.6% | HT29 colon 66.2% | U251 CNS 42.3% | SK-MEL-5 melanoma 32.9% | UO-31 renal 85.2% | HL-60(TB) leukemia 47.6% | HS 578T breast 121% | T-47D breast 98.4% | BT-549 breast 84.9% | HCT-116 colon 41.3% | HCC-2998 colon 67.5%
active: CAKI-1 renal -5.98%

N#[N+]c1cnc([O-])[nH]c1=O
inactive: NCI-H23 lung 26.9% | NCI-H460 lung 107% | K-562 leukemia 76% | SF-295 CNS 105% | M14 melanoma 108% | HT29 colon 105% | U251 CNS 98.3% | SK-MEL-5 melanoma 97% | UO-31 renal 39% | CAKI-1 renal 94.3% | A498 renal 85.9% | HL-60(TB) leukemia 67.4% | CCRF-CEM leukemia 69.9% | RPMI-8226 leukemia 60.2% | HS 578T breast 83.5% | T-47D breast 101% | BT-549 breast 114% | HCT-116 colon 108%

COc1ccc2c(c1)NC1=C(C(=O)OC1)C2c1cc(OC)c(OC)c(OC)c1 (centres undefined)
inactive: NCI-H23 lung 16.2% | RXF 393 renal 36.7% | UO-31 renal 47.2% | CAKI-1 renal 25.4% | RPMI-8226 leukemia 12.6% | HS 578T breast 31% | T-47D breast 25.1% | HCC-2998 colon 10.9%
active: NCI-H460 lung 4.55% | K-562 leukemia 7.31% | SF-295 CNS 1.12% | M14 melanoma 6.44% | HT29 colon 1.35% | U251 CNS 5.77% | SK-MEL-5 melanoma -49.1% | A498 renal -13.7% | HL-60(TB) leukemia -31.3% | CCRF-CEM leukemia 6.76% | BT-549 breast 7.12% | HCT-116 colon 5.07%

Nc1c(Br)cc([N+](=O)[O-])cc1[N+](=O)[O-]
inactive: NCI-H23 lung 98.4% | NCI-H460 lung 103% | K-562 leukemia 104% | RXF 393 renal 106% | SF-295 CNS 105% | HT29 colon 103% | U251 CNS 101% | CAKI-1 renal 92.8% | A498 renal 92.8% | HL-60(TB) leukemia 67.8% | CCRF-CEM leukemia 118% | RPMI-8226 leukemia 105% | HS 578T breast 106% | T-47D breast 107% | BT-549 breast 110% | HCT-116 colon 108% | HCC-2998 colon 102%
